The values below come from PubChem BioAssay (NCATS).

Test [1] concerns the target Cellular tumor antigen p53 (Homo sapiens) (UniProt P04637). The test can be described thus: Primary qHTS for small molecule compounds that upregulate eGFP-tagged delta133p53alpha (in N-terminal) cells. (AID 2060322).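 For activation: cells pre-induced with doxycycline then dosed without doxycycline; series mostly up to about 56 µM; 0% = DMSO vehicle and 100% = reference activator.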 Note: nearly all actives have a fitted effect of over 75% in size. Note: potency is the fitted concentration of half-maximal effect. The following applies: NCI-H358 eGFP-delta133p53alpha fluorescence, 24 h; activation: hits give high values. In short, it runs like this:
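NCI-H358 cells pre-induced 24 h with 10 ng/ml doxycycline for eGFP-delta133p53alpha, plated dox-free and exposed 24 h at 37C to titrated compounds. Fixed, Hoechst-stained; gated GFP peak intensity by laser scanning cytometry, normalized to DMSO (0%) and 57.5 uM 5-azacytidine (100%).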
A general note: qHTS replaces the single test concentration by a dilution series.

In test [2] the target is Aldehyde dehydrogenase, mitochondrial (Homo sapiens) (UniProt P05091). The test can be described thus: qHTS for Inhibitors of the Aldehyde Dehydrogenase Family (ALDH2) Primary screen (AID 2061308). Note: nearly all actives have a fitted effect of over 55% in size. Note: potency is the fitted concentration of half-maximal effect.
Test [3] concerns the target Retinaldehyde dehydrogenase 3 (Homo sapiens) (UniProt P47895). In words: qHTS for Inhibitors of the Aldehyde Dehydrogenase Family (ALDH1A3) Confirmatory screens (AID 2061311). Note: nearly all actives have a fitted effect of over 60% in size. Note: potency is the fitted concentration of half-maximal effect.
For test [4] the target is unchanged. The test can be described thus: qHTS for Inhibitors of the Aldehyde Dehydrogenase Family (ALDH1A3) Validation screen (AID 2061312). Note: nearly all actives have a fitted effect of over 45% in size. Note: potency is the fitted concentration of half-maximal effect.
The target is the same in test [5]. The test can be described thus: qHTS for Inhibitors of the Aldehyde Dehydrogenase Family (ALDH1A3) Primary screen (AID 2061315). Note: potency is the fitted concentration of half-maximal effect.
Test [6] concerns the target Aldehyde dehydrogenase 1A1 (Homo sapiens) (UniProt P00352). The test can be described thus: qHTS for Inhibitors of the Aldehyde Dehydrogenase Family (ALDH1A1) Confirmatory screens (AID 2061316). Note: nearly all actives have a fitted effect of over 65% in size. Note: potency is the fitted concentration of half-maximal effect.
For test [7], the target named is Retinal dehydrogenase 2 (Homo sapiens) (UniProt O94788). The test can be described thus: qHTS for Inhibitors of the Aldehyde Dehydrogenase Family (ALDH1A2) Confirmation screens (AID 2061314). Note: nearly all actives have a fitted effect of over 65% in size. Note: potency is the fitted concentration of half-maximal effect.
Test [8] in a line: BET inhibitor-based combinations targeting novel dependencies in MECOM-rearranged (r) AML: SET-2 cell line (AID 2202231).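 Note: plate controls were DMSO treated cells for no effect and wells without cells for full effect; nearly all actives have a fitted effect of over 35% in size.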 Conditions: SET-2 AML cells viability, CellTiter-Glo luminescence, 48 h; viability: hits give low values, series mostly up to about 46 µM. In short, it runs like this: (§1)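 Readout: CellTiter-Glo luminescence. Exposure: 48 h, 11 concentrations, 500 cells/well. Metric: AUC and within-line Z-AUC after DMSO/empty-well normalization.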
Background: In ATP-based viability assays light output follows the ATP content of the culture.

The nature of test [9]: BET inhibitor-based combinations targeting novel dependencies in MECOM-rearranged (r) AML: UCSD-AML1 cell line (AID 2202235).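 Note: series mostly up to about 46 µM; plate controls were DMSO vehicle wells for no effect and blank wells for full effect; nearly all actives have a fitted effect of over 40% in size.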 In short, it runs like this: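 Seeding density was 500 cells/well, and drug exposure lasted 48 hr under standard culture conditions. Read-out used CellTiter-Glo reagent with a 15 min room-temperature incubation before luminescence measurement; AUC and Z-AUC summarize the normalized responses.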

Test [10] can be described thus: BET inhibitor-based combinations targeting novel dependencies in MECOM-rearranged (r) AML: AML-191 cell line (AID 2202236;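 note: plate controls were vehicle wells for no effect and wells without cells for full effect; nearly all actives have a fitted effect of over 35% in size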). The gist of the method: as §1

“And” between values parts separate entries of the source, which are not always exact repeats. Identical values can stand only once. Results filed as inconclusive are left out. Values without a mark were called inactive. The source made the active and inactive calls. Calls come from the whole dose curve; as a rule, active = well fitted curve in the direction sought with a large enough effect; inconclusive = small, poorly fitted or top-dose-only effect, or another doubt; inactive = no such curve, though single readings can be large; an effect the other way counts as inactive or inconclusive.

Cellular tumor antigen p53 (Homo sapiens), sequence (P04637 whole entry, looked up): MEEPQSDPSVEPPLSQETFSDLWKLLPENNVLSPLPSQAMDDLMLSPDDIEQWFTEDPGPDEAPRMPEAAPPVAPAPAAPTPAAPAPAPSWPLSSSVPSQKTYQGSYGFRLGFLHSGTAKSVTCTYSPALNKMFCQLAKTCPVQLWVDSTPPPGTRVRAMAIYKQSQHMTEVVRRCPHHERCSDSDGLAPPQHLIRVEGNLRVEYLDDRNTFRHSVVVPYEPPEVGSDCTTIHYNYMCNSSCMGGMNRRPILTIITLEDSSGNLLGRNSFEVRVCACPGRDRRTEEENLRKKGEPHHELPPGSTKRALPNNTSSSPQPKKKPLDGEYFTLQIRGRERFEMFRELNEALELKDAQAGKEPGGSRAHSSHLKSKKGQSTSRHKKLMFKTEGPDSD

Take `COc1cc(C(=O)OC[C@H]2O[C@@H](Oc3ccccc3/C=C/C(=O)O)[C@H](O)[C@@H](O)[C@@H]2O)cc(OC)c1OC`: the activation in test [1] was 1.53%. Besides, the Potency entry in [2] was “inactive”. For the same compound, in test [3], the Potency is 9.79 µM (active).

Regarding `O=C(Nc1cc2cc[nH]c2cn1)c1ccccc1`, the activation in test [1] is -10%. The Potency entry in [2] is “inactive”. In addition, the Potency in test [4] is 39.8 µM (active).

For the compound `COc1cc(O[C@@H]2O[C@H](CO[C@H]3OC[C@](O)(CO)[C@H]3O)[C@@H](O)[C@H](O)[C@H]2O)cc(OC)c1O`, the activation in test [1] was -16.8%. Further, the Potency result in test [2] and in [6] was “inactive” each time. Moreover, the results for the Potency in test [3] and in [5] were 4.91 µM (active) and 2.82 µM (active), respectively.

For `CC(=O)c1c(C)cc2cccc(O)c2c1O[C@@H]1O[C@H](CO)[C@@H](O)[C@H](O)[C@H]1O`, in [1], the activation is -2.29%. The Potency entry in [2] and in test [7] was “inactive” throughout. Also, the Potency in test [3] was 3.12 µM (active).

With `CC(=O)CC1CCC(C(C)C(=O)OCC(O)CO)O1` (centres undefined), the activation in [1] was -0.763%. Moreover, the Potency result in test [2] is “inactive”. Further, the values for the Potency in test [3], in test [5] and in test [6] were 4.49 µM (active), 15.8 µM (active) and 15.9 µM (active), respectively.

For `CN(C)CCCCCCNC(=O)c1cccc(-c2cc(O)c3ncccc3c2)c1`, the activation in test [1] was 0.333%. In addition, the Potency result in test [2] and in test [7] was “inactive” each time. In test [3], the Potency was 8.96 µM (active).

Regarding `CC[C@H](NC(=O)c1c(O)c(-c2ccccc2)nc2ccccc12)c1ccccc1`, in test [1], the activation was 2.86%. In test [2], the Potency entry was “inactive”. In addition, the Potency in test [3] was 3.57 µM (active); in test [7], 1.27 µM (active); in [6], 3.18 µM (active).

Consider `COc1cc([C@H]2OC[C@](O)(Cc3ccc(O[C@@H]4O[C@H](CO)[C@@H](O)[C@H](O)[C@H]4O)c(OC)c3)[C@@H]2CO)ccc1O`, for which, in [1], the activation was -1.53%. The Potency result in test [2] is “inactive”.

With `C/C(=C\CC/C(C)=C/CC[C@]1(C)CCc2cc(O)cc(C)c2O1)CC/C=C(\C)C(=O)O`, in test [1], the activation is -5.36%. Moreover, the Potency result in [2], in test [3], in test [7] and in test [5] was “inactive” each time.

With `O=C(Nc1nc2ccc([N+](=O)[O-])cc2s1)C1CCCCC1`, in test [1], the activation is 17.2%. Further, the Potency result in test [2] is “inactive”. Moreover, the Potency in test [4] was 3.98 µM (active).

Take `OC[C@H]1O[C@@H](Oc2cc(O)cc(-c3cc4ccc(O[C@@H]5O[C@H](CO)[C@@H](O)[C@H](O)[C@H]5O)cc4o3)c2)[C@H](O)[C@@H](O)[C@@H]1O`: the activation in test [1] is -14.3%. For the same compound, the Potency entry in test [2] is “inactive”.

For the compound `COc1cc(OC)c(NC(=O)c2ccc(Cc3cc4c(cc3C)C(C)(C)CCC4(C)C)o2)c(OC)c1`, the activation in test [1] was 10.5%. Besides, the Potency entry in test [2] was “inactive”. Further, the Potency was 4 µM (active) in test [3], 5.65 µM (active) in test [7] and 5.04 µM (active) in [6].

As for `CC(C)c1cc2c(c(O)c1O)[C@@]13CCCC(C)(C)C1[C@@H](O)[C@@H]2OC3=O` (some centres undefined), the activation in [1] is -5.34%. The Potency entry in test [2] was “inactive”. Besides, the Potency was 13.9 µM (active) in test [3] and 4.47 µM (active) in test [5].

Regarding `CC1(C)C(O)CCC2(C)C1C(O)C=C1COC(=O)C12O` (centres undefined), in test [1], the activation is 3.82%. Further, the Potency entry in test [2] was “inactive”.

Turning to `COc1ccc(C2COc3cc(O)ccc3C2)c(O)c1` (centres undefined), the activation in test [1] is -12.2%. In addition, the Potency result in [2] was “inactive”. Moreover, the figures for the Potency in test [3] and in test [5] were 17.9 µM (active) and 25.1 µM (active), respectively.

In the case of `CC1(C)CC[C@]2(CO[C@@H]3O[C@H](CO)[C@@H](O)[C@H](O)[C@H]3O)[C@@H](O)C[C@]3(C)C(=CCC4[C@@]5(C)CC[C@H](O[C@@H]6O[C@H](CO[C@@H]7O[C@H](CO[C@@H]8OC[C@@H](O)[C@H](O)[C@H]8O)[C@@H](O)[C@H](O)[C@H]7O)[C@@H](O)[C@H](O)[C@H]6O)C(C)(C)C5CC[C@]43C)[C@@H]2C1` (some centres undefined), the activation in test [1] was -2.68%. In test [2], the Potency entry was “inactive”.

For `Cc1cccc(C#Cc2cc(F)cc(C#N)c2)n1`, in [1], the activation is -6.68%. The Potency entry in [2] was “inactive”. For the same compound, the Potency in [4] was 5.62 µM (active).

On to `COc1ccc(C)c2sc(NC(=O)c3ccncc3)nc12`, for which, in test [1], the activation was -15.7%. Besides, the Potency result in test [2] was “inactive”.

As for `CCCC/C=C\CCCCCc1cc(=O)c2ccccc2n1C`, the activation in test [1] was -0.893%. Further, the Potency in [2] was 8.91 µM (active); in test [7], 6.97 µM (active). The Potency result in test [3] and in [5] was “inactive” each time.

Consider `CC1=CC2=C(C)C(=O)C(C)(O)C(O)C2CO1` (centres undefined), for which the activation in [1] was -5.34%. For the same compound, the Potency entry in test [2] and in [6] was “inactive” throughout. Further, in test [3], the Potency was 22.5 µM (active).

As a reminder, the viability is a read-out of living cells in per cent, often relative to untreated cells. With `Cc1nn(C)c2c1C(c1ccc(C(F)(F)F)cc1)C(C#N)=C(N)O2` (centres undefined), the activation in test [1] is -5.25% and 36.9%. Further, the Potency result in [2], in test [3], in test [9] and in test [10] was “inactive” throughout. The Potency in test [4] was 6.31 µM (active). In addition, in [8], the viability is 87.6%.

Take `C=C[C@@]1(C)C=C2C(=O)C(O)=C3[C@](C)(C(=O)O)CC[C@@H]4C[C@]34[C@]2(O)C(=O)C1`: the Potency in test [1] is 6.59 µM (active). For the same compound, the Potency entry in test [2] was “inactive”.

`CC1=CC(=O)CC(C)(C)C1CO[C@@H]1O[C@H](CO)[C@@H](O)[C@H](O)[C@H]1O` (some centres undefined): the activation in [1] was 6.25%. Besides, in test [2], the Potency entry was “inactive”.

In the case of `CN(CCCNC(=O)c1ccc2nc3c(c(Cl)c2c1)CCCC3)Cc1ccccc1`, the activation in test [1] was 20.5%. The Potency result in test [2], in [4] and in test [5] was “inactive” throughout. Also, the Potency in test [3] is 8.96 µM (active); in test [7] it was 7.12 µM (active); in test [6] it was 8.96 µM (active).

For `COc1cncc(C#Cc2ccccn2)c1`, in test [1], the activation was 1.43%. For the same compound, the Potency result in [2] was “inactive”. The Potency in test [4] was 22.4 µM (active).

Consider `CC(C)(Oc1ccc(-c2nc3cc(Cl)ccc3s2)cc1)C(=O)O`, for which the activation in test [1] was -19.6%. For the same compound, in test [2], the Potency entry is “inactive”. The Potency in test [3] was 12.6 µM (active); in [4] it was 31.6 µM (active); in test [5], 11.2 µM (active).

As for `COc1cc(O)c(C(=O)O)c(CCc2ccccc2)c1`, in test [1], the activation is -15.3%. For the same compound, the Potency entry in test [2] was “inactive”. Besides, the Potency in test [3] is 12.7 µM (active); in test [6], 10.1 µM (active).

As to `CNCCC(c1cccs1)c1ccc(O)c2ccccc12` (centres undefined), in [1], the activation is -7.67%. For the same compound, the Potency result in test [2] was “inactive”. For the same compound, the results for the Potency in [3] and in test [5] were 22.5 µM (active) and 15.8 µM (active), respectively.

On to `C=C1C(=O)O[C@@H]2C3C(=C(C)[C@@H](O)[C@@H](OC(=O)/C(=C/C)COC(C)=O)[C@@H]12)C(=O)[C@H]1O[C@@]31C` (some centres undefined), for which the Potency in [1] was 2.08 µM (active); in test [7] it was 0.98 µM (active). Moreover, the Potency entry in test [2], in test [3], in test [5] and in test [6] was “inactive” throughout.

Take `Cc1ccc(C(=O)Nc2noc3ccccc23)cc1`: the activation in test [1] was -1%. For the same compound, the Potency entry in test [2], in test [7] and in [6] was “inactive” each time. Besides, the Potency was 1.27 µM (active) in test [3] and 5.01 µM (active) in test [5].

In the case of `CC(=O)c1c(O)cc2cccc3c2c1CC(C)(O)O3` (centres undefined), the activation in test [1] is 6.11%. Besides, the Potency entry in [2] and in test [5] was “inactive” in each case. Also, in [3], the Potency is 12.7 µM (active).

Take `Cc1nnc(-c2ccc3occ(-c4ccc(S(C)=O)cc4)c3c2)o1` (centres undefined): the activation in test [1] is -20.5%. For the same compound, the Potency result in test [2] and in test [6] was “inactive” throughout. In addition, the Potency in [3] is 0.631 µM (active).

In the case of `Cc1ccc(-c2cn3c4c(sc3n2)CCCC4)cc1`, the activation in test [1] is 11%. Also, the Potency result in [2] is “inactive”. Besides, the Potency in test [4] was 25.1 µM (active).
